What all share (assay): growth (OD600 after 10 h); higher = more growth (less inhibition)
Assay [1] concerns E. coli TESEC Alr+ wild-type control. Conditions: compound 0.1 mM; raw OD600 reference: median of DMSO wells 0.241, cell-free background 0.041. The procedure:
(§1)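 TESEC Mtb Alr E. coli, or the Alr+ wild-type control, in 384-well plates with Prestwick library compounds at 0.1 mM and 1% DMSO, across arabinose induction levels of 1E3 to 1E7 nM. Growth is read as OD600 after 10 h at 37 °C in triplicate biological replicates.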

The subject of assay [2] is E. coli TESEC Mtb Alr. The note with it: compound 0.1 mM. The procedure: as §1
The next assay deals with E. coli TESEC Mtb Asd. Conditions: compound 0.1 mM. The procedure: (§2)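 TESEC E. coli strains in which the native enzyme is deleted and replaced by arabinose-inducible Mtb Asd, DapB, CysH or TrpD, each grown in its selective medium. Strains were screened against the Prestwick library at 0.1 mM and 1% DMSO in 384-well format at low and high arabinose induction. Growth is read as OD600 after 10 h in triplicate.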

For the next assay, the system named is E. coli TESEC Mtb DapB. The note with it: compound 0.1 mM. The procedure:
as §2

Assay [3] deals with E. coli TESEC Alr+ wild-type control. Conditions: compound 0.1 mM; raw OD600 reference: median of DMSO wells 0.49, cell-free background 0.052. The procedure: (§3)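 TESEC Mtb Alr E. coli (ΔaraC ΔtolC ΔentC Δalr ΔdadX, arabinose-inducible Mtb Alr) or the Alr+ wild-type control strain, grown in defined M9-fructose medium without D-alanine in 96-well plates with Prestwick library compounds at 0.1 mM and 1% DMSO. Low Alr induction is 0.1 µM arabinose and high induction is 10 mM arabinose.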

Assay [4] relates to E. coli TESEC Mtb Alr. The note with it: compound 0.1 mM. Here is the method: as §3
The source holds these as a separate data set.

Where [5] appears, read: arabinose 1000 nM, raw OD600 reference: median of DMSO wells 0.294, cell-free background 0.041.
Setting [6] is: arabinose 10000 nM, raw OD600 reference: median of DMSO wells 0.264, cell-free background 0.041.
[7] abbreviates: arabinose 100000 nM, raw OD600 reference: median of DMSO wells 0.201, cell-free background 0.041.
[8] abbreviates: arabinose 1000000 nM, raw OD600 reference: median of DMSO wells 0.193, cell-free background 0.041.
Where [9] appears, read: arabinose 10000000 nM, raw OD600 reference: median of DMSO wells 0.146, cell-free background 0.041.
Setting [10] is: arabinose induction (level): High, raw OD600 reference: median of DMSO wells 0.331, cell-free background 0.041.
[11] abbreviates: arabinose induction (level): Low, raw OD600 reference: median of DMSO wells 0.417, cell-free background 0.041.
The mark [12] stands for this setting: arabinose induction (level): High, raw OD600 reference: median of DMSO wells […], cell-free background 0.041.
Setting [13] is: arabinose induction (level): Low, raw OD600 reference: median of DMSO wells 0.227, cell-free background 0.041.
Setting [14] is: arabinose 100 nM, raw OD600 reference: median of DMSO wells 0.413, cell-free background 0.052.
Setting [15] is: arabinose 10000000 nM, raw OD600 reference: median of DMSO wells […], cell-free background 0.052.

Counter-ions that a name gives are not always drawn. ± gives the standard deviation of the averaged measurements.

From the supplement of paper PMC9262897, “Low-cost anti-mycobacterial drug discovery using engineered E. coli” (Nature Communications, 2022) come the findings set out here.

Regarding `CN(Cc1cnc2nc(N)nc(N)c2n1)c1ccc(C(=O)N[C@@H](CCC(=O)O)C(=O)O)cc1` (racemic) [Amethopterin (R,S)], the growth in assay [1] came out at 0.213 ± 0.01; with E. coli TESEC Mtb Alr [2] (setting [5]), 0.273 ± 0.0079; in the assay with E. coli TESEC Mtb Alr [2] (setting [6]) it was 0.224 ± 0.011; with E. coli TESEC Mtb Alr [2] (setting [7]), 0.206 ± 0.049; with E. coli TESEC Mtb Alr [2] (setting [8]) it was 0.14 ± 0.0075; with E. coli TESEC Mtb Alr [2] (setting [9]), 0.144 ± 0.0042. In addition, the growth was 0.213 ± 0.024 with E. coli TESEC Mtb Asd (setting [10]); 0.368 ± 0.029 in the assay on E. coli TESEC Mtb Asd (setting [11]); 0.192 ± 0.033 with E. coli TESEC Mtb DapB (setting [12]); 0.204 ± 0.022 in the assay on E. coli TESEC Mtb DapB (setting [13]); 0.0999 ± 0.0032 in assay [3]; 0.244 ± 0.13 in the assay on E. coli TESEC Mtb Alr [4] (setting [14]). In addition, in the assay with E. coli TESEC Mtb Alr [4] (setting [15]), the growth is 0.125 ± 0.0053.
As for `CCC(=O)OCC(=O)[C@@]1(OC(=O)CC)[C@@H](C)C[C@H]2[C@@H]3CCC4=CC(=O)C=C[C@]4(C)[C@@]3(Cl)[C@@H](O)C[C@@]21C` [Beclomethasone dipropionate], the growth came out at 0.216 ± 0.0072 in assay [1]; 0.31 ± 0.028 in the assay on E. coli TESEC Mtb Alr [2] (setting [5]); 0.28 ± 0.018 in the assay with E. coli TESEC Mtb Alr [2] (setting [6]); 0.179 ± 0.013 with E. coli TESEC Mtb Alr [2] (setting [7]); 0.12 ± 0.013 with E. coli TESEC Mtb Alr [2] (setting [8]); 0.167 ± 0.0041 in the assay on E. coli TESEC Mtb Alr [2] (setting [9]). Also, the growth with E. coli TESEC Mtb Asd (setting [10]) is 0.246 ± 0.032; in the assay on E. coli TESEC Mtb Asd (setting [11]) it was 0.3 ± 0.031; in the assay on E. coli TESEC Mtb DapB (setting [12]), 0.22 ± 0.0053; in the assay with E. coli TESEC Mtb DapB (setting [13]) it was 0.248 ± 0.035; in assay [3], 0.499 ± 0.027; in the assay on E. coli TESEC Mtb Alr [4] (setting [14]) it was 0.442 ± 0.0072. The compound also gave a growth in the assay on E. coli TESEC Mtb Alr [4] (setting [15]) of 0.247 ± 0.018.
Take `C=CCc1ccccc1OCC(O)CNC(C)C` (configuration not stated) [Alprenolol hydrochloride]: the growth stood at 0.217 ± 0.0068 in assay [1]; 0.267 ± 0.013 in the assay on E. coli TESEC Mtb Alr [2] (setting [5]); 0.259 ± 0.013 in the assay with E. coli TESEC Mtb Alr [2] (setting [6]); 0.199 ± 0.023 in the assay with E. coli TESEC Mtb Alr [2] (setting [7]); 0.156 ± 0.0022 in the assay on E. coli TESEC Mtb Alr [2] (setting [8]); 0.145 ± 0.0043 in the assay with E. coli TESEC Mtb Alr [2] (setting [9]). The growth in the assay on E. coli TESEC Mtb Asd (setting [10]) turned out to be 0.322 ± 0.074; in the assay on E. coli TESEC Mtb Asd (setting [11]) it was 0.419 ± 0.027; in the assay with E. coli TESEC Mtb DapB (setting [12]), 0.183 ± 0.011; in the assay on E. coli TESEC Mtb DapB (setting [13]), 0.284 ± 0.059; in assay [3], 0.446 ± 0.015; in the assay on E. coli TESEC Mtb Alr [4] (setting [14]), 0.405 ± 0.013. The compound further registered a growth in the assay on E. coli TESEC Mtb Alr [4] (setting [15]) of 0.363 ± 0.013.
`C=CCSCC1Nc2cc(Cl)c(S(N)(=O)=O)cc2S(=O)(=O)N1` (configuration not stated) [Althiazide]: the growth in assay [1] was 0.244 ± 0.006; in the assay on E. coli TESEC Mtb Alr [2] (setting [5]) it was 0.301 ± 0.019; in the assay on E. coli TESEC Mtb Alr [2] (setting [6]), 0.2578 ± 0.0023; with E. coli TESEC Mtb Alr [2] (setting [7]) it was 0.219 ± 0.016; with E. coli TESEC Mtb Alr [2] (setting [8]), 0.183 ± 0.011; with E. coli TESEC Mtb Alr [2] (setting [9]), 0.141 ± 0.0034. Moreover, the growth in the assay with E. coli TESEC Mtb Asd (setting [10]) stood at 0.261 ± 0.052; in the assay with E. coli TESEC Mtb Asd (setting [11]), 0.441 ± 0.019; with E. coli TESEC Mtb DapB (setting [12]), 0.209 ± 0.0088; in the assay on E. coli TESEC Mtb DapB (setting [13]) it was 0.242 ± 0.018; in assay [3], 0.444 ± 0.049; in the assay on E. coli TESEC Mtb Alr [4] (setting [14]) it was 0.383 ± 0.006. In the assay on E. coli TESEC Mtb Alr [4] (setting [15]), this compound displayed a growth of 0.326 ± 0.012.
